ADAM10 inh: ADAM10 inhibition, QFRET primary screen; O14672; inhibition, % at 7 µM; 370,000 compounds, 0.62% hits; recombinant ADAM10, EDANS/DABCYL FRET peptide cleavage, 3 h;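 active = inhibition above a per-campaign cutoff equal to the mean of compounds falling between control-based bounds plus 3 SD, cut at about 20% in these data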;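 also: 0% = DMSO wells while the 100% control is not disclosed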
NPR1 activator: GC-A (human) enzyme activation. HEK293 GC-A cells, cGMP TR-FRET, EC30 ANP; 0% at EC30 ANP, 100% saturating ANP. 370,000 compounds, 0.14% hits. AID 1671463. activation, % at 10 µM. P16066; in the data active = activation above about 40%
FAS TE block: inhibitors of human fatty acid synthase thioesterase domain | P49327 | recombinant FAS-TE, OMFH fluorogenic substrate, fluorescence endpoint | inhibition, % at 15 µM | 360,000 compounds, 0.67% hits | AID 602261;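 active = compounds whose normalised, plate-corrected inhibition of enzyme fluorescence in the single-dose primary screen is 50% or more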;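 also: 0% = DMSO with enzyme and 100% = substrate without enzyme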
ADAM17 inh: ADAM17 inhibition, QFRET primary screen; recombinant ADAM17, EDANS/DABCYL FRET peptide cleavage; 370,000 compounds, 0.83% hits; inhibition, % at 6.95 µM; P78536; AID 720648;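 active = inhibition above the mean of compounds lying between control limits plus 3 SD, set per campaign, cut at about 8.5% in these data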;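 also: 0% = DMSO-only wells as the low control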
Target sequence (P78536 215-824 limits assumed): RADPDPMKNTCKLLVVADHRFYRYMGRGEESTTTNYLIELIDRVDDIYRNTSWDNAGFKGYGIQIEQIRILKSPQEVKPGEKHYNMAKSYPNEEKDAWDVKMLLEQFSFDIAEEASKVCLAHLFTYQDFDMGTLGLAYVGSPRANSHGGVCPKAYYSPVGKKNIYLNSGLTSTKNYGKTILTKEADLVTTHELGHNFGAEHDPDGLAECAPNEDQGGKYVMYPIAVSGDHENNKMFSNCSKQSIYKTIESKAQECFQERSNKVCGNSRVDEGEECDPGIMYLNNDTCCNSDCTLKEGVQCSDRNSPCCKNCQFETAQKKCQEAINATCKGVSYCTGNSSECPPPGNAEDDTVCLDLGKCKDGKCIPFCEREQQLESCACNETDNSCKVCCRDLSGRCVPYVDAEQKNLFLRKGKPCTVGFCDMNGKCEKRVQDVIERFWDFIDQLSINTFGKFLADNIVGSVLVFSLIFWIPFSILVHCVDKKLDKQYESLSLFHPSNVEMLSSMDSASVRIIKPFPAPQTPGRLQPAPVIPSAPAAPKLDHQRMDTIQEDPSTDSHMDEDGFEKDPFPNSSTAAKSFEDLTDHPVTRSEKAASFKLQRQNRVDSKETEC
GC-B act: GC-B (human) receptor activation; P20594; HEK293-GC-B cells, CNP EC30, cGMP TR-FRET; 0% at EC30 CNP, 100% saturating CNP; activation, % at 10 µM; 370,000 compounds, 0.11% hits; AID 1920062;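 active = activation at 10 µM reaching about 35% in either raw or pattern-adjusted values, limit read from the data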
* hit, by the source's call. Rows were chosen to be rich in hits. Some 2% of all compounds tested hit in one or more screens of this group.

CC(C)(C)c1ccc(S(=O)(=O)N2CCCC(C(=O)NCCN3CCC(Cc4ccccc4)CC3)C2)cc1 (centres undefined) was read as ADAM10 inh 1, NPR1 activator -11, ADAM17 inh 4 and GC-B act -9.
Screening COC(=O)c1ccc(CN2CC3CC(c4ccccc4)N4CCCC34C2=O)cc1 (centres undefined) returned ADAM10 inh -1, NPR1 activator 0, ADAM17 inh -1 and GC-B act -5.
Screening C=CCSc1nnc2nc3c(nn12)c1cc(C)ccc1n3CC=C returned ADAM10 inh 0, NPR1 activator 50*, FAS TE block 6, ADAM17 inh 2 and GC-B act 51*.
COC(=O)c1ccc(Cn2ccc3ccc(-c4ccc5ccn(C(=O)c6ccc(C)cc6)c5c4)cc32)cc1 was read as ADAM10 inh -10, NPR1 activator 1, ADAM17 inh 1 and GC-B act -3.
COC(=O)c1cc(-c2ccccc2OC)c(=O)n2c1CCC2 was read as ADAM10 inh -6, NPR1 activator 2, ADAM17 inh -3 and GC-B act 4.
Screening C(=C\c1ccccc1)/CN1CCN(C(c2cccs2)c2nnnn2Cc2ccccc2)CC1 (centres undefined) returned ADAM10 inh 12, NPR1 activator -3, FAS TE block 17, ADAM17 inh 3 and GC-B act 2.
For COc1cc([N+](=O)[O-])cc(/C=N/NC(=O)c2cc(-c3ccccc3)nc3ccccc23)c1O the results were ADAM10 inh 3, NPR1 activator -4, FAS TE block 19, ADAM17 inh 0 and GC-B act 0.
`COc1ccc(CCN(Cc2cccs2)S(=O)(=O)c2ccccc2)cc1OC` gave ADAM10 inh 10, NPR1 activator 3, ADAM17 inh 7 and GC-B act -4.
`Cc1ccc2sc(NC(=O)CN3C(=O)CCC3=O)nc2c1C` gave ADAM10 inh -9, NPR1 activator 50*, FAS TE block -5, ADAM17 inh 0 and GC-B act 7.
For Clc1ccc(-n2nnnc2SCc2c(-c3ccccc3)nc3sccn23)cc1 the results were ADAM10 inh 1, NPR1 activator 25, FAS TE block 24, ADAM17 inh -12 and GC-B act 39*.
For O=C(CCc1ccccc1-c1ccccc1CCNC(=O)c1ccc(F)c(F)c1)NCc1ccccc1 the results were ADAM10 inh -3, NPR1 activator -5, ADAM17 inh 0 and GC-B act -3.
`Cc1ccc(S(=O)(=O)CC(=O)c2ccc([N+](=O)[O-])cc2)cc1` gave ADAM10 inh -3, NPR1 activator -3, FAS TE block 17, ADAM17 inh -2 and GC-B act 6.
`Cc1ccc(Cc2c(-c3ccco3)nc3c(C)cc(Br)cn23)cc1` gave ADAM10 inh -13, NPR1 activator 49*, FAS TE block 15, ADAM17 inh -4 and GC-B act 50*.
`O=[N+]([O-])c1ncccc1OCCOc1ccc(Cl)cc1Cl` gave ADAM10 inh 2, NPR1 activator 47*, ADAM17 inh -1 and GC-B act 1.
`S=C(c1ccc(-c2ccc(Br)cc2)o1)N1CCOCC1` gave ADAM10 inh 5, NPR1 activator 28, FAS TE block 34, ADAM17 inh 0 and GC-B act 36*.
Screening CCOC(=O)[C@]12CCCC=C1N(Cc1cccc3ccccc13)C(=O)[C@H](CC(=O)NCc1ccccc1)C2 returned ADAM10 inh 18, NPR1 activator -2, FAS TE block 14, ADAM17 inh 8 and GC-B act 4.
Screening CCOc1cc(/C=C2/C(=O)ON=C2C)ccc1OCc1ccccc1 returned ADAM10 inh -11, NPR1 activator 43*, ADAM17 inh -5 and GC-B act 37*.
Screening CCc1cc(Cn2nc(-c3ccccc3)cc2C(=O)NCc2cccs2)on1 returned ADAM10 inh 37*, NPR1 activator 3, FAS TE block 42, ADAM17 inh 16* and GC-B act 0.
`O=C(CSc1ncnc2scc(-c3ccc(Cl)cc3)c12)Nc1ccccc1-c1ccccc1` gave ADAM10 inh 1, NPR1 activator -5, ADAM17 inh -3 and GC-B act -1.
Screening Cc1cc(NC(=O)CCNS(=O)(=O)c2cc(Br)cnc2N)ccc1Br returned ADAM10 inh 3, NPR1 activator -8, FAS TE block 48, ADAM17 inh 3 and GC-B act -7.
COc1ccc(S(=O)(=O)N(C)C[C@H]2Oc3ccc(NC(=O)Nc4ccc(C(F)(F)F)cc4)cc3C(=O)N([C@H](C)CO)C[C@@H]2C)cc1 was read as ADAM10 inh 29*, NPR1 activator 5, FAS TE block 35, ADAM17 inh 12* and GC-B act 5.
Nc1ncc(-c2ccccc2)c(-c2ccc(O)cc2O)n1 was read as ADAM10 inh 7, NPR1 activator 46*, FAS TE block -5, ADAM17 inh -6 and GC-B act -4.
C[C@@H]1CN([C@H](C)CO)C(=O)Cc2cc(NC(=O)Nc3ccccc3)ccc2O[C@@H]1CN(C)Cc1ccc2c(c1)OCO2 was read as ADAM10 inh 20*, NPR1 activator 2, FAS TE block 10, ADAM17 inh 4 and GC-B act -1.
For COC(=O)[C@]12C[C@H](CC(=O)NCc3ccc(OC)c(OC)c3)C(=O)N(Cc3ccccc3)C1=C[C@H](C1CCCC1)O[C@@H]2C the results were ADAM10 inh -2, NPR1 activator -6, ADAM17 inh 1 and GC-B act -2.
For CC1C(=O)N(Cc2cn(CCC3OCCCO3)nn2)CCS(=O)(=O)N1Cc1ccc(-c2ccc(Cl)cc2)cc1 (centres undefined) the results were ADAM10 inh 5, NPR1 activator 50*, FAS TE block 16, ADAM17 inh 6 and GC-B act -4.
For CCCNC(=O)C(Cc1cccc(OC)c1)NC(=O)c1ccc(C#N)cc1 (centres undefined) the results were ADAM10 inh 3, NPR1 activator -2, FAS TE block 8, ADAM17 inh -1 and GC-B act -6.
`O=C(Cn1ncc(Cl)c(Cl)c1=O)c1ccc(Cl)cc1` gave ADAM10 inh -2, NPR1 activator 70*, FAS TE block 14, ADAM17 inh -4 and GC-B act 22.
`CCOC(=O)c1c(C)[nH]c(N=Nc2ccc(C)cc2)c1C` gave ADAM10 inh 10, NPR1 activator 3, FAS TE block 19, ADAM17 inh 15* and GC-B act -1.
For O=C(c1cccc(S(=O)(=O)N2CCCCC2)c1)N1CCCCC1 the results were ADAM10 inh -4, NPR1 activator -1, FAS TE block -3, ADAM17 inh 0 and GC-B act 6.
`CCCCn1cnc2c(=S)nc(N)[nH]c21` gave ADAM10 inh 5, NPR1 activator 79*, FAS TE block -4, ADAM17 inh 0 and GC-B act 80*.

High-throughput results deposited in PubChem by several laboratories.
